# Experimental data: PubChem BioAssay (NCI)
# This is part of a sample that, as a whole, favours compounds with a hit. Of some 83,000 tested, about 20% had one in any assay.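 Each cell line was grown in a 96-well plate and treated with one concentration of compound for 48 hours. Values below 10 were considered active.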 Active and inactive are the calls of the source.
# System: SNB-19 CNS
# Assay: NCI-60 one-dose screen, 48 h (100 = growth as untreated, 0 = no growth, -100 = all killed)
# Conditions: 10 µM unless noted
row,SMILES,growth
1,COC(=O)c1c2c(c(C)[n+]([O-])c1C)C(=O)C(NCc1ccc(OC)cc1)=CC2=O,5.27% (active)
2,O=C1/C(=C\c2cccc3nccnc23)SC(=S)N1CCc1ccc(O)cc1,94.4% (inactive)
3,Cc1cn(-c2cc(NC(=O)c3cncc(C#Cc4c(N)ncc5ccc(F)cc45)c3)cc(C(F)(F)F)c2)cn1,91.9% (inactive)
4,CCCCNC(=O)Oc1ccc(/C(=C(/C)Cc2ccc(OC)cc2)c2ccc(OCCN3CCCCCC3)cc2)cc1,85.8% (inactive)
5,COc1ccc(-c2n[nH]c(=O)c3nc(NC(=S)Nc4ccc(Oc5ccccc5)cc4)sc23)cc1,101% (inactive)
6,O=C(/C=C/C12c3ccccc3C(c3ccccc31)C1C(=O)NC(=O)C12)c1ccc(Br)cc1 (stereo not drawn),51.3% (inactive)
7,C=CN(C(=O)N1CCN(c2cc3c(cc2F)c(=O)c(C(=O)O)cn3C2CC2)CC1)c1nc(-c2ccc(OC)cc2)cs1,19.2% (inactive)
8,Cc1cc(Nc2ccc(C(=O)N3CCCC3)cc2)nc(NCCCNc2ccnc3cc(Cl)ccc23)n1,84.1% (inactive)
